# Rango-impB inh – Rango-importin beta binding inhibition | Q14974 | Potency, µM (top dose mostly 92.2 µM), inactives show at the top dose inhibition of complex formation | 0.031% of 340,000 active | Rango CFP/YFP FRET sensor + importin beta, 45 min | AID 540263;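 further: potency means the concentration at half of the fitted maximal effect; 0% = DMSO wells and 100% = buffer wells lacking importin beta; nearly all actives have a fitted effect of over 15% in size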
#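 FRET biosensor (snurportin 1 IBB flanked by EYFP and cerulean), 50 nM, with compound 5 min, then 0.125 microM importin beta in PBS, 1 mM DTT, 0.02% Tween-20, 0.1% BSA. CFP/YFP ratio read after 45 min at room temperature; pre-read flags interference.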
# PTAP TSG101 blk – blocks PTAP/TSG101 interaction to inhibit HIV-1 budding; Q99816; Fluorescence polarization, FITC-PTAP peptide / Tsg101 binding; Potency, µM (doses to about 115 µM), for the others: top-dose activity change, negative = inhibition, hits mostly inhibitors; 340,000 tested, under 10 active; active means well fitted inhibition curve with a large enough effect in the main read-out, with a control signal flat, not every such curve was filed as active; inconclusive means small, poorly fitted or top-dose-only effect, or effect the other way, or a change in a side signal; inactive means no such curve, though single readings can be large or run the other way; further: potency means the concentration at half of the fitted maximal effect; % of control where 0% means no effect
#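 Tsg101 binding domain (10 uM final) was mixed with compound and a FITC-labeled PTAP peptide (50 nM final) in HEPES pH 7.5 buffer with NaCl, Tween 20, EDTA and TCEP; fluorescence polarization was read after 20 min at r.t.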
# D3 ag – activates the human D3 dopamine receptor; P35462; D3R DiscoveRx beta-arrestin cells, luminescence, 90 min; max activation, %; 0.58% of 410,000 active; in the data active means max activation above about 30%; further: 0% is about no effect
# Target sequence (P35462 whole entry, looked up): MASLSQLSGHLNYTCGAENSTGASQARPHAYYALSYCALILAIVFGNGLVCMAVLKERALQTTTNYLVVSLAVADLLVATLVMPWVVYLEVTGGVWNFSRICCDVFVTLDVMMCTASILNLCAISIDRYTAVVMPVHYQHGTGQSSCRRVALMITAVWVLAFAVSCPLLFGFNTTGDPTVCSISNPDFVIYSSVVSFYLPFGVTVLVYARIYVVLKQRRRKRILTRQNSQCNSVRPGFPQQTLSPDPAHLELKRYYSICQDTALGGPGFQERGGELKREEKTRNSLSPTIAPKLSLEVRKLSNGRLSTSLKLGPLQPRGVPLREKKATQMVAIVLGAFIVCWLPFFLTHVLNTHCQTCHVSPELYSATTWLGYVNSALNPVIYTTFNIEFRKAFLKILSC
#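 Agonist-mode cell screen: cells plated at 1500/well and incubated overnight at 37 °C, then exposed to library compounds for 90 min at 37 °C. Detection reagent was added for 30–60 min at room temperature, and luminescence was read.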
# DRD3 antagonist – blocks the human D3 dopamine receptor; D3R cells, DiscoveRx beta-arrestin luminescence, antagonist mode; stronger effect = lower value; max response, negative = inhibition, %; 2.5% of 360,000 active; AID 652054; in the data active means max response below about -50%; inconclusive means no clear call, values can overlap the other calls; further: on the % scale 0 is the no-effect control and ±100 the full control effect
#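 Cells expressing the human receptor were seeded at 1500 cells/well, incubated overnight at 37 degrees C in 5% CO2, then exposed to library compounds with dopamine controls for 90 minutes at 37 degrees C before luminescent detection.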
# Mm-Cpn inhibitor – M. maripaludis TRiC chaperonin inhibition | purified Mm-Cpn ATPase, ADP Transcreener TR-FRET | AID 504842 | Potency, µM (doses to about 76.9 µM), for inactives: at the top dose activity, negative = inhibition, hits mostly inhibitors | 0.031% of 330,000 active; active means well fitted inhibition curve with a large enough effect; inconclusive means small, poorly fitted or top-dose-only effect; further: potency means the concentration at half of the fitted maximal effect; on the % scale 0 is the no-effect control and ±100 the full control effect; nearly all actives have a fitted effect of over 80% in size
#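 Quantitative HTS used 25 nM Mm-CPN and 10 uM ATP in magnesium/KCl Tris buffer, pH 7.4, with 1 mM DTT. Hydrolysis ran 30 min at 37°C; ADP was read by HTRF.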
# Rango release inh – inhibition of RanGTP-driven Rango-importin beta dissociation. O95149+P62826. Biochemical FRET Rango-importin beta, RanGTP-induced dissociation. Potency, µM (doses to about 46.1 µM), for the others: at the highest dose activity change, negative = inhibition. 0.071% of 340,000 active. AID 540253; further: potency means the concentration at half of the fitted maximal effect; % of control where 0% means no effect; nearly all actives have a fitted effect of over 45% in size
#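 Rango FRET biosensor (snurportin-1 IBB flanked by N-terminal EYFP and C-terminal CFP10) at 0.1 uM, with 0.25 uM importin beta in PBS, 1mM DTT, 0.02% Tween-20, 0.1% BSA. 0.6 uM Ran, 2mM GTP and 0.2 uM RCC1 were then added for 45 min at room temperature. Inhibition read as loss of FRET rise.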
# * hit, by the source's call; ? = inconclusive; . = not tested or not shown; ! = not confirmed by another sample. Sampled rows, rich in hits. Any-hit rate of the full collection: about 2.9%. Unless noted, the call rests on the fitted dose curve.
SMILES,Rango-impB inh,PTAP TSG101 blk,D3 ag,DRD3 antagonist,Mm-Cpn inhibitor,Rango release inh
OCC1(Cc2ccccc2)CCN(Cc2ccc(-c3ccco3)cc2)CC1,0%,-3%,-31,-85*,-1%,-8%
CCOc1ccccc1NC(=O)Cn1nnc2sc(-c3ccccc3)cc2c1=O,.,.,0,.,.,.
Cc1ccc(-c2cnc3c(Cl)c(C)nn3c2)cc1,3%,-5%,-8,10,1%,-23%
O=C(CCN1CCc2ccccc2CC1)c1ccc2c(c1)OCCO2,0%,-2%,-12,-94*,1%,3%
Cn1c(CN2CCCC2)nc2cc(NC(=O)COc3ccc(Cl)cc3)ccc21,5%,-5%,-30,-69*,-1%,7%
COc1ccc(/C=C/C(=O)NC(=S)NNC(=O)c2cccs2)cc1OC,-1%,-5%,5,1,?,-13%
O=S1(=O)CC(N2CCN(CC3CC3)CC2)CN1Cc1ccccc1 (stereo not given),.,.,-7,-61*,.,.
Cn1ccc2c(-c3ccc(CO)cc3)cc3c(c21)C1CCC3C1 (stereo not given),.,.,-14,-65*,.,.
O=C(/C=C/c1cccc(Cl)c1)c1ccc([N+](=O)[O-])o1,0%,-3%,-10,-84*,-3%,-11%
CC1CCN(c2ccc3c(c2)S(=O)(=O)c2cccc(C(=O)NC4CC4)c2C3=O)CC1,?,7%,52*,50,0%,?
Cc1ccc(-n2cccn2)c(CN2CCCC(C(=O)c3sccc3C)C2)c1 (stereo not given),3%,-1%,-14,-76*,0%,4%
Cc1ccnc(NC(c2ccsc2)c2ccc3ccc(C)nc3c2O)c1 (stereo not given),-1%,1%,-44,-98*,-1%,17%
CC1(C)CC(=O)C2=C(C1)N(c1ccc(F)cc1)C(=O)NC2(C(F)(F)F)C(F)(F)F,-2%,0%,12,-15,0%,27%
OC(COc1ccccc1)CN1CCC(Cc2ccccc2)CC1 (stereo not given),0%,-4%,-35,-75*,-5%,3%
COc1ccc(NC(=O)CN2CCN(c3nc(-c4ccc(F)cc4)cs3)CC2)c(OC)c1,-3%,-7%,5,14,-2%,13%
Nc1nnc(SCC(=O)OCC(=O)c2ccccc2Br)s1,-3%,0%,-27,-58*,1%,2%
O=C1C[C@@H]2c3c(cccc3CN1Cc1ccccc1F)C[C@@H](O)[C@H]2O,3%,-3%,49*,0,.,-6%
COc1ccc(CCNC(=O)c2cc3cc(Cl)ccc3nc2N)cc1OC,.,.,51*,-7,.,.
COc1ccc(C(CNC(=O)c2oc3ccccc3c2C)N2CCCC2)cc1 (stereo not given),4%,-1%,-18,?,-5%,-11%
Cn1ccc2c(N(Cc3ccccc3)Cc3ccccc3)cc3c(c21)C1CCC3C1 (stereo not given),.,.,-10,-56*,.,.
COc1cccc(Cc2nc3ccccc3nc2SCC(=O)Nc2cccc(C)c2)c1,.,.,6,.,.,.
OCC1(CCc2ccccc2)CCN(Cc2ccccc2Cl)CC1,0%,-6%,-17,?,0%,1%
O=C(Nc1ccc(S(=O)(=O)Nc2nccs2)cc1)c1cc(-c2ccccn2)nc2ccccc12,-2%,-11%,-3,?,2%,0%
Cc1[nH]n(-c2ccccc2)c(=O)c1C1(C(F)(F)F)C(=O)N(c2ccc(F)cc2)C2=C1C(=O)CC(C)(C)C2 (stereo not given),1%,-11%,0,-71*,0%,-5%
CN1CCN(C2=Nc3ccccc3Sc3ccc(Cl)cc32)CC1,.,.,-22,.,.,.
SMILES,Rango-impB inh,PTAP TSG101 blk,D3 ag,DRD3 antagonist,Mm-Cpn inhibitor,Rango release inh
COc1ccc(-c2cc(-c3ccccc3)no2)cc1,4%,1%,35*,20,-1%,15%
CCCCCc1cc(=O)oc2c(C(CCN3CCCCC3)c3ccc(OC)cc3)c(OC)cc(OC)c12 (stereo not given),0%,-1%,-44,?,1%,16%
Cc1ccccc1C(OCCN(C(C)C)C(C)C)c1ccccc1 (stereo not given),-1%,-2%,-10,-5,3%,-14%
COc1cc(NC(=O)CC[C@H]2O[C@@H](n3cnc4c(NC(=O)c5ccccc5)ncnc43)[C@H](O)[C@@H]2O)cc(OC)c1OC,.,.,-10,-52*,.,.
O=c1nc2ccccc2c2n1CC(CN1CCN(C(c3ccccc3)c3ccccc3)CC1)N2 (stereo not given),0%,-2%,-10,-77*,1%,3%
COc1ccc2c(CNC3CCCC3)c(C(=O)O)n(Cc3ccccc3C)c2c1,.,.,-7,.,.,.
CN1C(=O)NC2(O)C(=O)c3ccccc3C12O (stereo not given),3%,-1%,9,-60*,1%,-6%
CCOC(=O)CSc1nc2sc3c(c2c(=O)n1-c1ccccc1)CCN(C(C)C)C3,?,-8%,1,-23,-14%,18µM*
Nc1c(Br)cc(Br)c2c1C(=O)c1c(cccc1S(=O)(=O)O)C2=O,1%,-12%,-17,-55*,.,-16%
Clc1ccccc1OCCCCN1CCCCC1,0%,-3%,-25,-95*,-1%,-9%
COc1cc(NC(=O)CCCc2nnc3n(CC(C)C)c(=O)c4sccc4n23)cc(OC)c1,.,.,-5,.,.,.
COC(=O)c1sc(-c2ccccc2)cc1NC(=O)c1cccc(Cl)c1,.,.,-2,.,.,.
CCCOc1ccc(C2c3c(-c4ccccc4O)n[nH]c3C(=O)N2CCCOCC)cc1OCC (stereo not given),.,.,-5,.,.,.
CCCNc1nc(C)cc(-c2cc(-c3ccccc3)on2)n1,-2%,-2%,-5,15,0%,-6%
Cc1c(N=Cc2c(O)n(C)c(=O)c3ccccc23)c(=O)n(-c2ccccc2)n1C,?,?,33*,42,2%,?
O=Cc1cn(CC(=O)N2CCCc3ccccc32)c2ccccc12,4%,-3%,-6,-56*,0%,9%
Cc1ccccc1N1CCN(CCC(=O)Nc2ccc(F)cc2)CC1,-3%,-1%,10,-84*,-1%,-19%
COc1ccc(-c2nc(NC(=O)c3cc(C(C)(C)C)nn3C)sc2C)cc1,-2%,-3%,40*,11,?,-21%
Cc1ccc2[nH]c(CN3CCC(CO)(CC4CCCCO4)CC3)c(C)c2c1 (stereo not given),1%,3%,-24,-61*,0%,-1%
CCN(CC)c1ccc(C(=C2C=CC(=[N+](CC)CC)C=C2)c2ccc(N(CC)CC)cc2)cc1,5%,1%,-10,-19,.,14%
O=C(Nc1ccn(CCCNCc2ccccn2)c(=O)n1)OCc1ccccc1,0%,-2%,-11,-11,.,-14%

# Source: PubChem (National Center for Advancing Translational Sciences (NCATS))
